Screen size: about 48,000 compounds; about 13,000 (27%) showed an effect of 50% or more. Some of the results follow.
The molecules below were run on Wolbachia pipientis (assay: Anti-Wolbachia Cell-Based Screen). Conditions: 5 µM.
Assay type: functional
Parameters: scale not given: in the data most compounds retested in dose-response had high values

Compound	Percent Effect [%]
CN(Cc1ccco1)C[C@H]1OC[C@@H]2CCN(Cc3nccs3)C[C@@H]21	-15.41
CN(C)C(=O)[C@H]1C[C@H]2OCC[C@H]2N(CCOc2ccc(Cl)cc2)C1.O=C(O)C(F)(F)F	-1.97
CCCOC1CCCN(Cc2nc(-c3cccs3)oc2C)C1 (configuration not stated)	5.158
O=c1[nH]c(-c2ccncc2)ncc1-c1ccnc(NC2CCCCC2)n1	85.21
COCC(=O)N1C[C@@H](C)[C@](O)(C(C)C)C1	101.1
COc1cc(F)ccc1-c1nc2c([nH]1)c(C1CC1)nn2C	1.853
Cc1nnc2n1CCN(C(=O)c1cn(-c3ccc(F)cc3)nn1)C2	133.8
CC(Nc1ccc(CN2CCCC2=O)cc1)C(=O)N(C)CCC#N (configuration not stated)	4.456
CCc1ccc(CCC(=O)NCc2nnc[nH]2)cc1	9.868
NC(=O)C(CNC(=O)CCc1ccsc1)Cc1ccc(F)cc1 (configuration not stated)	115.1
CC(C)Oc1ccc(-c2csc(Cn3ccc(=O)[nH]c3=O)n2)cc1	-3.236
Cc1cc(C)c(CNC(=O)NCCOc2ccc3c(c2)CCC3)c(=O)[nH]1	-6.999
CCn1ccnc1C1CCN(C(=O)Nc2ccc(OC)cc2)CC1	-6.796
CN(C)CCCNC(=O)c1ccc(Cl)cc1Cl	119
O=C(NCCn1cccc1)c1c(O)cc(F)cc1F	114.7
Cn1ccc(C(=O)NC2CCC23CCN(C(=O)c2ccnnc2)CC3)c1 (configuration not stated)	9.055
CC(=O)Nc1ccc2c(c1)nc1n2[C@@H](CNCc2ccccc2)COC1	-2.529
Cc1occc1C(=O)N1CCC2(CCCN(Cc3cccs3)C2)C1.O=C(O)C(F)(F)F (configuration not stated)	-3.04
CC(C)(O)CCc1ccc(C(=O)N2CCN(CCS(C)(=O)=O)CC2)cc1	-13.16
CN(C)CC(=O)N1CCCC2(CCC(=O)N(CCc3c[nH]cn3)C2)C1 (configuration not stated)	10.28
COc1ccccc1OCC(=O)NS(=O)(=O)c1ccccc1F	-1.762
COCCN(C)C(C)c1cccc(S(N)(=O)=O)c1 (configuration not stated)	128.5
Cc1ccc2c(c1)CCC21CCN(C(=O)CN(C)C)CC1.O=C(O)C(F)(F)F	-5.589
Cc1ccc(CN2CCC3(CC2)CC(NC(=O)c2ccccn2)CO3)o1 (configuration not stated)	-7.485
Cc1nn(CC(=O)N2CCN(Cc3cn(C)nc3C)CC2)cc1Br	147.4

Compound	Percent Effect [%]
CN(C)c1cncc(C2CCCN(c3cnccn3)C2)n1 (configuration not stated)	69.21
COCc1ncn2c1CN(C(=O)c1ccc[nH]1)CC2	111
CN(C(=O)c1ccc[nH]1)C1CC(=O)N(Cc2ccccc2)C1=O (configuration not stated)	-8.622
CC(C)CN1C(=O)C2(CCN(Cc3nccs3)C2)c2ccccc21.O=C(O)C(F)(F)F (configuration not stated)	21.56
Cc1ccc2cc(CN(C)Cc3nccs3)c(=O)[nH]c2c1	-5.099
CC(C)[C@H](NS(C)(=O)=O)C(=O)NCc1cc(-c2ccccc2)n[nH]1	101.1
O=C(CCc1ccccc1F)N1CCC(Nc2cccnn2)CC1	101.4
CN(C(=O)c1cccc(C(=O)NS(C)(=O)=O)c1)c1ccccc1	-9.633
Cc1cn2nc(N3CCCC3C(=O)N3CCN(C)CC3)sc2n1 (configuration not stated)	-72.4
N#Cc1ccc(OC2CCN(CC(=O)NCC3CCCO3)CC2)cc1 (configuration not stated)	1.578
COC(=O)N1CCc2ccc(NC(=O)c3cn(C)nn3)cc2C1	2.493
CC(NC(=O)NCCn1ccnc1)c1ccc2c(c1)NC(=O)CO2 (configuration not stated)	-0.9133
COc1ccc(CN2CCC[C@@H]3CN(C(=O)c4ccco4)C[C@@H]32)cc1.O=C(O)C(F)(F)F	6.144
CN(CCO)Cc1nnc(C2CCN(C(=O)c3ccccn3)CC2)n1C	-1.336
Cc1ccc(CN2CC[C@H]3[C@H]2CC(=O)N3c2ccsc2)o1.O=C(O)C(F)(F)F	12.94
CCN(CC)Cc1ccc(C(=O)NC2CCc3ccccc32)o1 (configuration not stated)	-6.624
CCN1CCN(S(=O)(=O)N2CCCCCC2)[C@H]2CS(=O)(=O)C[C@H]21	2.124
CS(=O)(=O)c1ncc(CN2CCN3CCCC3C2)n1CC1CCCCC1 (configuration not stated)	0.5285
Cc1nnc2n1CCN(C(=O)c1ccn(-c3cccc(F)c3)n1)C2	108.9
COCC1CN(Cc2ccc(OC)cc2)Cc2nn(C)cc21.O=C(O)C(F)(F)F (configuration not stated)	-23.14
CCS(=O)(=O)N1CCN(C(C)c2ccccc2OC)CC1 (configuration not stated)	10.43
CC1CN(CC(=O)NC2CCCC2)CCN1c1ccc2nncn2n1 (configuration not stated)	1.075
COc1ccc(CN(C)[C@@H]2CN(S(=O)(=O)C(C)C)C[C@H]2O)cc1	105.6
COc1ccc(C2=C(C)C(N3CCc4ccccc4C3)=NS2(=O)=O)cc1	-1.571
Cc1cc(CC(=O)N2CCCC2c2nc(C(C)C)no2)on1 (configuration not stated)	-3.815

Compound	Percent Effect [%]
CCNC(=O)[C@@H]1C[C@H](n2cc(CC3CCCCC3)nn2)CN1	16.21
Cc1cnn(CC2CCCN2C(=O)c2c(F)cccc2Cl)c1 (configuration not stated)	118.3
Cc1nc(C(=O)N2CCC3(CC2)CC(=O)N(CC2CCCO2)C3)cs1 (configuration not stated)	9.74
CN(CCc1ccncc1)CC1CCCN1c1cccnn1 (configuration not stated)	116.4
NC(=O)c1cccc(CCNCc2cnc(-c3cccs3)s2)c1	-4.854
CNC(=O)C(C)(C)CNC(=O)Nc1ccc(C)cn1	-9.639
O=C1CCCN1CC1CCCCN1C(=O)Nc1cccc(F)c1 (configuration not stated)	-9.718
CCS(=O)(=O)N1CC[C@@H]2[C@H](COCC3CC3)CN(C)C(=O)[C@@H]2CC1	34.67
CC(=O)Nc1nc2c(s1)C1(CCN(C)CC1)Nc1ccccc1S2	104.1
c1ccc(C(CC2CN(Cc3ncc[nH]3)CCO2)c2ccccc2)cc1 (configuration not stated)	116.4
C1CCN(CCOC2CCNCC2)C1	-3.216
O=C(CSCc1ccncc1)N(Cc1ccsc1)C1CC1	10.91
CCSCCNC(=O)c1ccc(S(=O)(=O)N2C[C@@H]3C[C@H]2CN3)cc1	-8.721
COC(=O)c1ccc(F)c(Cn2nc(C)cc2C)c1	-3.045
Cc1ccc(CNC(=O)C2CCN(C(=O)c3ccccc3)CC2)n1C	-7.91
Cc1ccc(NS(=O)(=O)c2ccc(C#N)cc2)c(CN(C)C)c1	3.683
CCC(C)NC(=O)CCNC(=O)c1c[nH]cc1-c1cccc(OC)c1 (configuration not stated)	-21.59
CNC(=O)[C@@H]1[C@@H](c2ccccc2)CN2CCN(Cc3cccs3)C[C@H]12	88.53
COc1ccc2c(c1)CN(CC(=O)NC1CCCC1)CC2	115.8
COc1cccc2c1OCC(CNC(=O)CNC(N)=O)C2 (configuration not stated)	-0.3476
CCc1c(C)nc2n(c1=O)CC(C(=O)Nc1nccs1)CS2 (configuration not stated)	17.24
COc1c(NC(=O)N(C)CCOc2ccc(F)cc2)c(C)nn1C	-9.317
CO[C@H]1CCN(C2CCOCC2)C[C@@H]1Cc1ccccc1.O=C(O)C(F)(F)F	-3.139
CCC(=O)c1ccc(OCC(=O)NC(C)c2nnc(C)[nH]2)cc1 (configuration not stated)	8.329
CN(Cc1cc(C2CC2)on1)C(=O)C(c1cccnc1)N1CCCC1 (configuration not stated)	-7.414

Compound	Percent Effect [%]
CNc1cc2c(nn1)CCN(C(=O)c1ccc(-n3cccn3)nc1)C2	108.2
CCCNC(=O)CCNC1CSCCc2ccccc21 (configuration not stated)	-10.65
OC[C@@H]1CCCN1c1ccc(-c2nc(CCc3ccccc3)no2)cn1	1.286
CCC(CC)NC(=O)NCc1ccnc(-n2ccnc2C)c1	-7.702
O=C(NCc1cccnc1)C1=NOC2(CCN(C3CCOCC3)C2)C1 (configuration not stated)	-2.233
CN(C)C(=O)N1CCCn2nc(CNC(=O)CCc3ccsc3)cc2C1	-5.491
Cc1cnccc1N1CCN(c2nccc(CCC(F)(F)F)n2)CC1	13.49
CC(C)OCCS(=O)(=O)N1CCCC1c1cccc(N(C)C)c1 (configuration not stated)	4.069
Cc1cc(C(=O)N(C)CCCn2cccn2)nc(N)n1	99.09
CCn1cc(NC(=O)NC2CCCc3c2cnn3CCO)cn1 (configuration not stated)	0.905
CS(=O)(=O)NC[C@]12COC[C@H]1CN(C(=O)Cc1ccccc1F)C2	6.41
CN1CCC2(CCN(CC3CC3)CC2)C1=O.O=C(O)C(F)(F)F	-0.5297
COc1ccc2c(c1)C(NCCc1ncc(C)s1)CCCO2 (configuration not stated)	17.43
CN1CCN(c2ncnc3c2CCN(c2ncc(F)cn2)CC3)CC1.O=C(O)C(F)(F)F	6.683
CN1[C@H]2CC[C@@H]1CN(C(=O)c1sccc1S(N)(=O)=O)CC2	-9.156
CCCC1SCCN1C(=O)c1ccc(-n2ncc(C#N)c2N)cc1 (configuration not stated)	-7.11
Cn1cccc1C1CCCN1C(=O)NCCCn1cccn1 (configuration not stated)	-1.835
Cc1nnc(N2CCC(CS(N)(=O)=O)CC2)c(C#N)c1C	-8.566
Cc1n[nH]c(C)c1CCN(C)c1ccc(-c2nc(C3CC3)no2)cn1	5.085
CCc1nc(CCNC(=O)C2CC2)sc1C	-12.51
CN1CC(=O)N(c2cccc(F)c2)CC12CCN(Cc1ccco1)C2 (configuration not stated)	-8.082
O=c1n(CC2CCCCO2)nc(CC2CCNCC2)n1-c1ccccc1 (configuration not stated)	26.34
